High-throughput results from PubChem BioAssay.
Pf Dd2 growth: qHTS Primary assay for Inhibitors of Plasmodium falciparum Dd2 growth in vitro; Potency, µM (highest dose often 28.9 µM), for inactives: at the top dose activity, negative = inhibition, hits mostly inhibitors; AID 1347417, 2020; P. falciparum Dd2 growth, SYBR Green, 72 h; 120,000 compounds, 4.3% hits; active = well fitted inhibition curve with a large enough effect;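 also: plate controls were DMSO vehicle for no effect and reference drug for full effect; nearly all actives have a fitted effect of over 65% in size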
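Infected erythrocytes (Dd2, 0.3% parasitemia, 2.5% hematocrit final) are added to compound in RPMI-1640/Albumax II medium, grown 72 h at 37C in low oxygen, then lysed with saponin/Triton-X containing SYBR Green and read by fluorescence.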
An asterisk follows results filed as active; i = inactive; [ ] = dose if it differs, or a comment. This is one part of a sample in which hits are shown more often than they occur. Potency is read from the fitted curve at half-maximal effect.

SMILES	Pf Dd2 growth
CCc1nc2c(c(-c3ccc(Cl)cc3)n1)CN(C(C)=O)CC2	3%[44.1 µM]
C[C@H]1CCCN1C(=O)c1nnc(COc2cccc(C(F)(F)F)c2)n1-c1cccnc1	i
O=C1CC(C(=O)N2CCc3c(Cl)cccc3C2)CN1Cc1cccnc1 (stereo not drawn)	-8%
COc1ccc(-n2nc(C3CCN(Cc4cccc5ccccc45)CC3)[nH]c2=O)cc1	i
Cc1nc2c(c(-c3ccc(O)cc3)n1)CN(Cc1cncs1)CC2	-7%[44.1 µM]
Cc1ccc(C)c(CN2CC[C@@H]3CN(S(C)(=O)=O)[C@@H]3C2)c1	i
C[C@@H]1C(=O)O[C@H]2[C@H]1CC[C@@]1(C)Cc3sc(NC(=O)COc4ccccc4)nc3[C@@H](C)[C@H]21	7.1µM*
COC(=O)CNC(=O)C1CN(c2ccc(OC)cc2)C(=O)N1 (stereo not drawn)	i
COCCOc1ccc2c(n1)CCN(C(=O)C1CCCC1)C2	i
Fc1ccc2cnc(N3CCC(N[C@H]4C[C@@H]5OCC[C@H]45)CC3)nc2c1	8.9µM*
Cc1ccc(S(=O)(=O)NC[C@H]2O[C@@H](CO)[C@@H](O)[C@H]2N2CCN(c3ccc(F)cc3)CC2)cc1	1%
O=C(COc1ccccc1)Nc1ccc2c(c1)CN(CCc1ccc(F)cc1)C(=O)CO2	i
NC(=O)[C@@H]1C[C@H](Oc2cccnc2)CN1C(=O)C1CCCCC1	10%
COc1ccc(C(=O)N2CCC(n3cc(-c4nc(C(C)C)no4)nn3)C2)cc1F (stereo not drawn)	i
CC1CCN(S(=O)(=O)c2ccc3c(c2)oc(=O)n3CC(=O)NC(C)c2ccccc2)CC1 (stereo not drawn)	11µM*
CCc1ccc(NC(=O)N(Cc2ccc(C)cc2)Cc2cccn2-c2nnc(N3CCCC3=O)s2)cc1	13µM*
Cc1cc(C)n(CC(=O)N2CC(N(C)Cc3cccnc3)C2)n1	6%
O=C(N[C@@H](Cn1ccc(=O)[nH]c1=O)C(=O)O)C1CC1	3%[44.1 µM]
CNC(=O)NC[C@H]1CCN(Cc2ccc(F)cc2F)C[C@H]1N(C)C	-13%
O=C(C1CC1)N1CCCC1c1nc(C2CCOCC2)no1 (stereo not drawn)	-7%
CC1CCCCN1Cc1nc2c(c(=O)n(C)c(=O)n2C)n1Cc1ccc(Br)cc1 (stereo not drawn)	16%
COc1ccc(-c2nc(CSCC(=O)N3CCN(c4cccc(C)c4C)CC3)c(C)o2)cc1OC	10µM*
COc1cncc([C@@H](NC(=O)c2cccc(-n3cccn3)c2)C2CC(O)C2)c1 (stereo partly drawn)	5%
Cc1cc(C)cc(Nc2nc(-c3ccccc3F)no2)c1	13µM*
Cc1cnn(CCC(=O)N2C[C@@H](CO)[C@H](c3nc(C4CC4)no3)C2)c1	i
SMILES	Pf Dd2 growth
COc1ccc(Cn2c(C(=O)O)c(CNCc3ccc(SC)cc3)c3ccc(OC)cc32)cc1	7.9µM*
CCOC(=O)c1[nH]ncc1CN1CCN2C(=O)CNC(=O)C2C1 (stereo not drawn)	-5%
Clc1ccc(-c2noc3ncnc(N4CCCCC4)c23)cc1	18%
COc1ccc(-n2nc(C(=O)N(C)c3cccc(C(F)(F)F)c3)c3c4ccccc4n(C)c3c2=O)cc1	8%
CCC(CC)C(=O)NC[C@@H]1C=C(C)[C@H](Cc2nc3ccc(C)cc3[nH]2)C[C@H]1C(C)C	-12%[44.1 µM]
CC1=C[C@@H](CNC(=O)c2cccnc2)[C@H](C(C)C)C[C@H]1CC(=O)N1CCCC1	-29%[44.1 µM]
Cc1cccc(NC(=O)c2cc3c(N4CCSCC4)nc(C)cn3n2)c1	-14%
O=C(NC1CCCC1)N1CCC2(CC1)CC(N(C(=O)c1ccccc1)C1CC1)CCO2 (stereo not drawn)	i
c1ccc(OCc2cc(CC3(NCc4cccnc4)COC3)no2)cc1	-25%[44.1 µM]
Cn1cccc1C(=O)NCC(=O)N1CCCCCNC(=O)CC1c1ccccc1 (stereo not drawn)	35%
CC1Oc2ccc(NC(=O)Cc3ccc(F)cc3)cc2CN(Cc2ccc(Cl)cc2)C1=O (stereo not drawn)	10µM*
C[C@@H]1CN(Cc2nnnn2CC(=O)NC2CCN(Cc3ccccc3)CC2)C[C@H](C)O1	-6%
COc1ccc(-c2nccc3c(=O)cc(N4CCOCC4)oc23)cc1OC	-4%[44.1 µM]
COc1ccc(CCNC(=O)c2cc3c(=O)[nH]c(C)cn3n2)cc1OC	i
CCN(CC)Cc1cnc2c(C(=O)N3CCC(C(N)=O)CC3)cnn2c1	-9%
Cc1noc(C)c1CN[C@@H]1CCC[C@@H](C(=O)N2CCN(C)CC2)CC(=O)N(C)C1	11%[44.1 µM]
CNC(=O)c1cccc(-c2cnc(Nc3ccccc3)c3c2CCO3)c1	-23%[44.1 µM]
COCCNC(=O)[C@@H]1C[C@@H](O)CN1C1CCN(C(=O)c2ccccc2F)CC1	7%
COc1ccc(CN2CC[C@@H]3[C@H]2C(=O)NC[C@H](CCC(=O)NCc2ccc(F)cc2)N3C)cc1	i
COc1ccc([N+](=O)[O-])cc1NC(c1nnc(-c2ccccc2)o1)c1ccccc1F (stereo not drawn)	13µM*
Cc1cnc(C2CC2)n1C1CCCNC1 (stereo not drawn)	-7%
COC(=O)CN1C(=O)[C@@H]2C[C@@H](O)CN2C2(CN(Cc3cccs3)C2)C1=O	-14%[44.1 µM]
CCOc1cccc(CN2C[C@@H]3C(=O)N(CCCN4CCCC4=O)C(=O)[C@@H]3C2)c1	36%
Cc1cc(C(=O)N2CCC(Cc3nc(-c4ccccc4)n[nH]3)CC2)nn1C	i
COCc1ccc(C(=O)N2CC[C@@H](NC(=O)c3cnccn3)[C@H](O)C2)o1	1%
SMILES	Pf Dd2 growth
CC(=O)N1CCc2c(sc3c2c(=O)n(-c2ccccc2)c(=O)n3Cc2cccc(C(F)(F)F)c2)C1	10µM*
COCC(=O)Nc1ccc(-c2noc([C@@H]3CCCN3Cc3ncc[nH]3)n2)cn1	-23%[44.1 µM]
CN(CC(=O)N1CCN(CCO)CC(O)C1)Cc1ccccc1F (stereo not drawn)	1%
COc1ccc(-n2c(-c3ccc(C)cc3)cc3c2CC(C)(C)CC3=O)c(OC)c1	13µM*
CCc1nc(-c2ccc(OC3CCN(C(=O)Cc4cccc(OC)c4)C3)cc2)no1 (stereo not drawn)	i[5.79 µM]
CCCNC(=O)CC1COc2ccc(C(=O)NCCOC)cc2N1C (stereo not drawn)	-14%
Clc1ccc(-c2cnc([C@@H]3COCCN3C3CCCCC3)[nH]2)cc1	-27%[44.1 µM]
Cc1cc(C)cc(-n2c(SCC(=O)Nc3ccc4c(c3)OCCO4)nc3c([nH]c4ccccc43)c2=O)c1	i
CCN(CC)C(=O)c1cc2c(s1)CCC(C(=O)Nc1ccc(OC)c(F)c1)C2 (stereo not drawn)	i
c1cncc(CN2CCOC[C@H]2c2ncc(-c3cccnc3)[nH]2)c1	3%[44.1 µM]
COc1ccc(-c2ccccc2NC(=O)C2CCCN(Cc3c(O)cccc3OC)C2)cc1 (stereo not drawn)	1.8µM*
O=C1COc2cc(C(=O)NC3CC(c4nnc(CO)n4C4CC4)C3)ccc2N1 (stereo not drawn)	6.3µM*
Cc1ccc(-c2nnc(C3CN(C(=O)c4sccc4C)CC34CCOCC4)o2)cc1 (stereo not drawn)	i
C=CCCC(CN1CCSCC1)Oc1ccc(C#N)cn1 (stereo not drawn)	-30%
